Composite z-score data for 35 molecules are collected here from PubChem BioAssay.

The test concerns Sam68 (KHDRBS1). The experiment in a line: compounds binding KHDRBS1 protein – biochemical, small-molecule microarray, 635 nm fluorescence, primary screen (AID 1125).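 Note: score merges 667 nm channel intensity with signal to noise over triplicate slides.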 To be noted: higher = more signal.
Take `COc1ccc([C@H]2OC[C@@H]3C[C@@H](Cc4ccccc4)C(=O)N32)cc1`: the composite z-score amounted to 0.338.
As for `COCCCNC(=O)[C@@H]1c2ccccc2C(=O)N(Cc2ccccc2Cl)[C@H]1c1ccc(CO)cc1`, the figure is 0.95; as for `O=C1C2C=CC(C(O)c3cccc4ccccc34)N(Nc3ccccc3F)C2C(=O)N1c1ccccc1` (stereo not given), 1.29; as for `COC(=O)[C@@]1(CCS(=O)(=O)c2ccccc2)N=C(c2ccc(OCCCO)cc2)O[C@H]1c1ccccc1CN=[N+]=[N-]`, 1.34.
As for `C=C[C@H](OC)[C@@H](OC(=O)Nc1ccc(OC)cc1)c1ccc(O)c(F)c1`, the figure is 0.96; as for `C=CCC(OC(C)=O)[C@@H]1[C@@H](N(Cc2ccc(-c3ccccc3)cc2)C(=O)c2cccc3ccccc23)c2cc(OCCCO)ccc2N1C(=O)c1ccc(-c2ccccc2)cc1` (stereo not given in full), 0.316; as for `C=CCOC(=O)[C@H]1[C@@H]2C(=O)O[C@@H](c3ccccc3)[C@@H](c3ccccc3)N2[C@@H](c2ccc(OCCOC(=O)[C@H]3C[C@H]4C(=O)N[C@@H](CCCC[N+](C)(C)C)C(=O)N4[C@H]3c3ccc(O)cc3)cc2)[C@]12C(=O)Nc1ccc(I)cc12`, 1.11.
As for `COC(=O)[C@@]1(Cc2ccc(OC)cc2)[C@@H]2C(=CC(=O)[C@H]2CC(=O)C(=O)N2CCCC2)CN1C(=O)c1ccccc1`, the figure is -0.685; as for `C[C@H]1NC(=O)[C@@]23C(=O)N[C@@H](Cc4ccccc4)C2[C@H](C)[C@@]2(C)O[C@H]2C3/C=C/C/C=C\CNC(=O)[C@@H]2CCCN2C1=O` (stereo not given in full), 0.574; as for `O=C(OCc1ccccc1)C1=CCC2c3[nH]c4ccccc4c3C(=O)C1N2S(=O)(=O)c1ccccc1[N+](=O)[O-]` (stereo not given), 1.06.
`COC(=O)[C@@]1(Cc2ccc(OC)cc2)[C@H]2c3cc(C(=O)N4CCCC4)n(Cc4ccc(C)c(F)c4F)c3C[C@H]2CN1C(=O)c1ccccc1` came in with a composite z-score of 1.3.
As for `C=CCOC(=O)[C@H]1[C@@H]2C(=O)O[C@@H](c3ccccc3)[C@@H](c3ccccc3)N2[C@@H](c2ccc(OCCOC(=O)[C@H]3C[C@H]4C(=O)N[C@@H](CCCCNC(C)=O)C(=O)N4[C@H]3c3cccc(OCCO)c3)cc2)[C@]12C(=O)Nc1ccccc12`, the figure is 1.25; as for `CC(C)c1ccc(NN2C(C(O)c3ccc(B(O)O)cc3)C=CC3C(=O)N(c4ccccc4)C(=O)C32)cc1` (stereo not given), 1.26.
`CCCC=C(CCC)[C@@H](NC(=O)c1cccs1)c1ccc(C(F)(F)F)cc1` displayed a composite z-score of 1.23.
As for `COc1ccc(C#Cc2ccc3c(c2)[C@]2(C(=O)N3)[C@H](C(=O)Nc3nc4ccccc4s3)[C@H]3C(=O)O[C@H](c4ccccc4)[C@H](c4ccccc4)N3[C@@H]2c2ccc(O)cc2)cc1`, the figure is 1.31; as for `CCCCCCc1nc(-c2cc(C)c(OC)c(C)c2)cc2c1[Si](C(C)C)(C(C)C)OC2`, 0.363; as for `COCCOC(=O)N1C(=O)[C@@]2(c3cc(C#Cc4ccc(OC)cc4)ccc31)[C@H](c1ccccc1OCCO)N1[C@H](c3ccccc3)[C@H](c3ccccc3)OC(=O)[C@H]1[C@@H]2C(=O)NC[C@H](O)c1ccccc1`, 1.29.
As for `COC(=O)C(CC#Cc1ccc2c(c1)[C@]1(C(=O)N2)[C@H](c2ccc(OCCO)cc2)N2[C@H](c3ccccc3)[C@H](c3ccccc3)OC(=O)[C@H]2[C@@H]1C(=O)N1CCc2cc(OC)c(OC)cc2C1)C(=O)OC`, the figure is 1.31.
As for `COCCOC(=O)N1C(=O)[C@@]2(c3cc(C#CCC(C(=O)OC)C(=O)OC)ccc31)[C@H](c1ccccc1OCCO)N1[C@H](c3ccccc3)[C@H](c3ccccc3)OC(=O)[C@H]1[C@@H]2C(=O)N1CCN(c2ncccn2)CC1`, the figure is 1.31; as for `O=C(c1ccccc1)N1C(=O)[C@]2(COC(c3ccc(OCCCO)cc3)=N2)Cc2ccccc21`, 1.29; as for `COc1ccc([Si](C)(C)[C@@H]2[C@@H](CCO)O[C@]3(C(=O)N(Cc4ccc(N(C=O)c5ccccc5)cc4)c4ccccc43)[C@H]2C)cc1`, 0.495.
`O=C1c2ccccc2[C@](Cc2ccccc2I)(C(=O)NCC(F)(F)F)[C@H](c2ccc(CO)cc2)N1Cc1ccccc1Cl` returned a composite z-score of 1.29.
As for `COCCOC(=O)N1C(=O)[C@@]2(c3cc(C#CCCO)ccc31)[C@H](C(N)=O)[C@H]1C(=O)O[C@H](c3ccccc3)[C@H](c3ccccc3)N1[C@@H]2c1ccc(O)cc1`, the figure is 0.0991; as for `C=C(CCCC)/C(=C/C[C@@H](OC(=O)c1ccncc1)c1ccc(OCCO)cc1)c1cc(C(=O)OC)ccc1OC`, 1.12.
As for `C=CCN1C(=O)[C@]2(O[C@H](CCn3cc([C@H](O)c4ccccc4)nn3)[C@@H]([Si](C)(C)c3ccc(OC)cc3)[C@@H]2C)c2ccccc21`, the figure is -0.776.
As for `[N-]=[N+]=NCc1ccccc1[C@@H]1OC(c2ccc(OCCCO)cc2)=N[C@]1(Cc1ccccc1)C(=O)NCC(O)CO` (stereo not given in full), the figure is 1.22.
Regarding `COc1cc2c(cc1OC)CN(C(=O)[C@H]1[C@@H]3C(=O)O[C@@H](c4ccccc4)[C@@H](c4ccccc4)N3[C@@H](c3ccc(O)cc3)[C@]13C(=O)Nc1ccc(C#CCCO)cc13)CC2`, the composite z-score was 1.24.
As for `C=CCNC(=O)[C@@H]1[C@H]2C(=O)O[C@H](c3ccccc3)[C@H](c3ccccc3)N2[C@H](c2ccccc2OCCO)[C@@]12C(=O)N(C(=O)OCCOC)c1ccccc12`, the figure is 1.31; as for `CC1(C)[C@@H]2CC(C(O)C3C=CC4C(=O)N(c5ccccc5)C(=O)C4N3Nc3ccc([N+](=O)[O-])cc3)=C[C@H]1C2` (stereo not given in full), 1.33.
In turn, `C=CCNC(=O)[C@H]1[C@@H]2C(=O)O[C@@H](c3ccccc3)[C@@H](c3ccccc3)N2[C@@H](c2ccccc2OCCO)[C@]12C(=O)Nc1ccc(C#CCC(C(=O)OC)C(=O)OC)cc12` registered a composite z-score of 1.29.
As for `O=C1C2C=CC(C(O)c3cc(C(F)(F)F)cc(C(F)(F)F)c3)N(n3cnnc3)C2C(=O)N1Cc1ccccc1` (stereo not given), the figure is 0.824.
As for `COc1cc(NN2C(C(O)c3ccco3)C=CC3C(=O)N(c4ccccc4)C(=O)C32)cc(OC)c1OC` (stereo not given), the figure is 0.203; as for `CN(C)CCCCCCNC(=O)[C@@H]1C[C@@H]2C(=O)N[C@@H](Cc3ccccc3)C(=O)N2[C@@H]1c1ccc(O)cc1`, 1.31; as for `CC(C)NC(=O)[C@@]1(c2ccc([N+](=O)[O-])cc2)CC(=O)N(C2CCCCC2)[C@@H]1c1ccc(CO)cc1I`, 0.93.
As for `C=CC[C@]1(C(=O)NCc2ccccc2)N=C(c2ccc(OCCCO)cc2)O[C@H]1c1ccccc1N=[N+]=[N-]`, the figure is 1.34.
